# Screening results: PubChem, National Center for Advancing Translational Sciences (NCATS)
# ATXN viability: viability counter-screen for ATXN expression inhibitors | 400,000 tested, 0.49% active | S2 cells (HEK-293 line with an ATXN2-luciferase reporter) viability, CellTiter-Fluor protease fluorescence, 24 h | Potency, µM (highest dose often 56.7 µM), most hits filed as cytotoxic; note: nearly all actives have a fitted effect of over 40% in size
# ATXN2 expr inh: inhibitors of ATXN2 expression | AID 1745845 | Potency, µM (series often up to 57 µM), inactives show at the top dose activity change, negative = inhibition, hits mostly inhibitors | HEK-293 ATXN2-luciferase reporter, luminescence, 24 h | 360,000 tested, 0.72% active; note: % is set by controls: 0 for no effect and ±100 for the full control effect; nearly all actives have a fitted effect of over 55% in size
#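 ATXN2-luciferase reporter cells (luciferase flanked by upstream and downstream ATXN2 gene portions) were treated 24 h at 37 °C with compounds at up to 57 uM. SteadyGlo luminescence gave expression; GF-AFC fluorescence gave viability.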
# TGFb SMAD3 inh: TGF-b pathway inhibition | HepG2 CAGA-GFP TGF-b/SMAD3 reporter, GFP fluorescence, 18 h; TGF-beta stimulated, 500 pg/mL final | Potency, µM (highest dose often 46.1 µM), without a hit: at the top dose activity, negative = inhibition, most hits filed as inhibitors | 410,000 tested, 1.2% active; note: % is set by controls: 0 for no effect and ±100 for the full control effect; nearly all actives have a fitted effect of over 65% in size
#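 Inhibition of TGF-beta-driven CAGA-GFP reporter expression in HEPG2 cells is measured by cellular GFP fluorescence after 18 h stimulation with 500 pg/mL recombinant TGF-beta in 1% FBS medium at 37 degrees C.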
# TDP1 cell noCPT: qHTS for Inhibitors of human tyrosyl-DNA phosphodiesterase 1 (TDP1): qHTS in cells in absence of CPT. DT40 Tdp1-/- hTDP1 cells, no CPT, ATP luminescence, 48 h. Potency, µM (titrated, usually from 46.2 µM), for the others: at the top dose activity change, negative = growth inhibition, actives largely listed as inhibitors. 420,000 tested, 15% active. AID 686978, 2013; note: % is set by controls: 0 for no effect and ±100 for the full control effect; nearly all actives have a fitted effect of over 55% in size
#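 Growth kinetics read by CellTiter-Glo luminescence after ≥48 hr at 37 °C. Cells: DT40 Tdp1-/- stably carrying human TDP1, 400 per well, compound exposure in the absence of CPT (DMSO vehicle).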
# DT40 TDP1 CPT: DT40-hTDP1 cell growth loss with CPT. chicken DT40 Tdp1-/-;hTDP1 cells + 20 nM CPT, ATP luminescence, 48 h. AID 686979. Potency, µM (titrated, usually from 46.2 µM), without a hit: top-dose activity change, negative = growth inhibition, usual class: inhibitors. 420,000 tested, 12% active; note: % is set by controls: 0 for no effect and ±100 for the full control effect; nearly all actives have a fitted effect of over 55% in size
#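 Chicken DT40 Tdp1-/- cells stably complemented with human TDP1 were seeded at 400 cells/well in medium containing 20 nM camptothecin, exposed to pin-transferred compounds, and grown at 37 °C for at least 48 hr. Viability was read as ATP luminescence.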
# HepG2 tox: HepG2 cytotoxicity, counter-screen for TGF-b inhibitors | HepG2 CAGA-GFP viability, ATP luminescence, 18 h | Potency, µM (highest dose often 46.1 µM), for inactives: top-dose activity change, negative = cytotoxicity, most hits filed as cytotoxic | 410,000 tested, 0.76% active
#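 CellTiter-Glo luminescence gave cytotoxicity after 18 hours at 37 degrees C. The cells were HepG2 CAGA-GFP in 1% FBS DMEM, stimulated with 500 pg/mL TGF-beta after compound addition. %Activity was normalised to no-cell wells (complete cell-killing) and DMSO (no toxicity), and curves were fitted and classified.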
# * hit, by the source's call; i = inactive; ? = inconclusive; nt = not tested or not shown. In the library only some 17% were active in any assay of this set; here they are far more common. Calls come from the whole dose curve; as a rule, active = well fitted curve in the direction sought with a large enough effect; inconclusive = small, poorly fitted or top-dose-only effect, or another doubt; inactive = no such curve, though single readings can be large; an effect the other way counts as inactive or inconclusive. Potency is the fitted concentration of half-maximal effect.
SMILES,ATXN viability,ATXN2 expr inh,TGFb SMAD3 inh,TDP1 cell noCPT,DT40 TDP1 CPT,HepG2 tox
COc1ccc(CCN2C(=O)c3[nH]nc(-c4ccccc4O)c3C2c2cccc(OC)c2)cc1 (centres undefined),nt,nt,?,18.4µM*,?,-70.4%
COc1ccc(CNC(=O)Cn2nc(N3CCN(c4ccccc4)CC3)ccc2=O)c(OC)c1,i,-20.2%,-18.6%,14.6µM*,?,-13.1%
CC(C)C1C(=O)N(Cc2cn(CCC3OCCO3)nn2)CCS(=O)(=O)N1Cc1ccc(-c2ccc(F)cc2Cl)cc1 (centres undefined),?,?,?,20.6µM*,?,6.1%
CCC1=Nc2cc(C(=O)NCCCOC)ccc2Sc2ccccc21,?,3.4%,0.0%,1.16µM*,1.46µM*,9.6%
O=C(CCC(=O)c1ccc(F)cc1)NCc1ccccc1C(F)(F)F,i,1.2%,-0.3%,5.2%,2.1%,4.1%
CC1CCC2(CC1)NC(=O)N(CC(=O)N1CCN(S(=O)(=O)c3ccccc3)CC1)C2=O (centres undefined),i,-6.2%,-1.7%,-11.0%,-6.9%,-20.1%
O=C(CCC(=O)CCN1CCCCC1)CCN1CCCCC1,i,30.6%,-4.5%,20.6µM*,13µM*,0.6%
Cc1ccc(NC(=O)c2cc(-c3ccccc3)nn2-c2ccccc2)c(Br)c1,i,9.0%,-1.9%,?,14.6µM*,1.8%
CCNc1ncc2ncc(=O)n(C)c2n1,nt,nt,nt,-29.5%,?,nt
COc1ccc(OCC(O)CNc2ccc(Br)cc2)cc1 (centres undefined),i,-7.4%,-17.2%,?,-10.8%,-18.1%
COc1cc(NC(=O)c2c(OC)cccc2OC)ccc1NC(=O)c1cc2ccccc2o1,i,18.0%,-0.8%,?,10.3µM*,-9.0%
CC1(C(=O)Nc2ccccc2)CCN1C(=O)C1(c2ccc(Cl)cc2)CC1 (centres undefined),i,-1.9%,24.2%,3.66µM*,?,-2.6%
Cc1cc(O)ccc1NS(=O)(=O)c1ccc2c3c(cccc13)C(=O)N2,i,11.8%,8.3%,?,-5.2%,-2.7%
CNC(=O)c1ccc2nc(Cc3ccccc3)oc2c1,?,5.8%,22.4%,-16.4%,-15.2%,-21.7%
O=C(N=Nc1c(O)[nH]c2ccc(F)cc12)c1ccc(NS(=O)(=O)c2cccs2)cc1,i,0.3%,3.8%,9.5%,33.1%,5.8%
CCC(C)(C)n1nnnc1C(c1ccc(C)cc1)N1CCCC1 (centres undefined),i,0.7%,-16.0%,-26.1%,-6.2%,-2.0%
O=C(O)C1CCCCC1C(=O)NCc1ccncc1 (centres undefined),i,-2.0%,-0.9%,-17.4%,-1.4%,16.3%
CCOC(=O)c1c(C)[nH]c(C)c1C(=O)COC(=O)c1ccc(Cl)c(S(=O)(=O)NCc2ccccc2)c1,?,-12.4%,-12.6%,23.1µM*,20.6µM*,-25.8%
C/C(=N\NC(=O)C1CC1c1ccccc1)c1cccc([N+](=O)[O-])c1 (centres undefined),i,-24.2%,11.2µM*,?,?,-60.3%
COc1ccc(/C=N/NC(=O)Nc2cccc3nsnc23)c(OC)c1,i,-38.5%,20.0%,10.3µM*,11.6µM*,5.5%
Cc1ccc[n+](C(C)C(=O)c2ccc(-c3ccccc3)cc2)c1 (centres undefined),i,?,-29.8%,5.17µM*,4.11µM*,-10.6%
O=C(NCC1CCN(Cc2ccccc2F)CC1)Nc1cccc(Br)c1,i,-29.9%,?,16.4µM*,?,-23.8%
O=C(O)CCN1c2ccccc2Sc2ccccc21,i,nt,4.2%,-15.3%,-1.8%,-10.0%
CCn1cc([N+](=O)[O-])c(C(=O)Nc2c(C)nn(Cc3c(F)c(F)c(F)c(F)c3F)c2C)n1,i,-0.7%,?,-29.9%,?,1.5%
CN1CCC(NC(=O)Nc2cccc(C(F)(F)F)c2)CC1,i,nt,-5.3%,-7.6%,11.8%,2.4%
SMILES,ATXN viability,ATXN2 expr inh,TGFb SMAD3 inh,TDP1 cell noCPT,DT40 TDP1 CPT,HepG2 tox
Cc1ccc(N2CCN(S(=O)(=O)c3cc(Br)cc4c3N(C(=O)C3CC3)CC4)CC2C)cc1 (centres undefined),i,-2.4%,-4.9%,16.4µM*,13µM*,-1.5%
COc1ccc(C(C)(C)NC(=O)C2CCC(=O)N(CCCN3CCCC3=O)C2)cc1 (centres undefined),?,0.0%,1.9%,12.8%,-5.3%,7.9%
CCc1nc(N2CCN(C(C)=O)CC2)c2c3c(sc2n1)CC(C(C)(C)C)CC3 (centres undefined),?,nt,4.1%,11.6µM*,?,-11.9%
OCC1CCCCN1CCNCc1cn[nH]c1-c1cccc2ccccc12 (centres undefined),i,2.6%,0.3%,16.3%,-11.8%,-2.5%
CC(=O)NC(CS)C(=O)O (centres undefined),nt,5.9%,nt,nt,nt,nt
Cc1onc(-c2ccccc2)c1C(=O)Cl,i,0.4%,nt,nt,nt,nt
CCCC(=O)Nc1ccc(C(=O)n2nnc3ccccc32)cc1,i,3.5%,-6.2%,?,?,10.1%
COc1cccc(-c2ccc3c(c2)C2CC3CCN2C(=O)c2ccc(-c3ccccc3)cc2)c1 (centres undefined),i,-4.9%,-0.3%,18.4µM*,?,-18.9%
Cc1c(C)n(Cc2ccccc2)c2ccc(C(=O)NCC(C)c3ccccc3)cc12 (centres undefined),nt,nt,0.0%,?,?,-30.5%
CS(=O)(=O)Nc1ccccc1C(=O)Nc1ccccc1Cl,i,-16.6%,-6.4%,-14.5%,-4.0%,2.0%
CCS(=O)(=O)c1ccc2oc(Nc3ccc(C(C)(C)C)cc3)nc2c1,i,14.3%,4.1%,14.6µM*,16.4µM*,0.8%
